# Results as given in PubChem BioAssay AID1159580 (chemical genetic matrix, 2015).
# Among all 5,500 compounds or so, about 2,000 (36%) were called active. Another 18% or so got no clear call; they are omitted. The list shows a part of the results. Unmarked numbers belong to inactive results. Rule as the data show it: active = normalized growth mostly below about 0.91 (no sharp cut-off); inconclusive = no clear call, values can overlap the other calls; inactive = mostly above about 0.92.
# Assay: chemical genetic growth profiling, strain panel (AID 1159580);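 also: tested at 20 µM; growth read once vehicle control cultures reached saturation at 30 °C; 1 = growth at the plate median or of vehicle wells; lower values mean less growth of the strain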
# Conditions: S. cerevisiae deletion strains, growth OD
smiles,measurement,setting,value
NC(N)=Nc1nc(-c2cc(Cl)sc2Cl)cs1,normalized growth,"locus YAR019C, strain CDC15, stronger effect = lower value",0.994
same,normalized growth,"locus YBL105C, strain PKC1, stronger effect = lower value",0.998
same,normalized growth,"locus YBR135W, strain CKS1, stronger effect = lower value",0.987
same,normalized growth,"locus YBR136W, strain MEC1, stronger effect = lower value",0.99
same,normalized growth,"locus YBR160W, strain CDC28, stronger effect = lower value",0.99
same,normalized growth,"locus YDL017W, strain CDC7, stronger effect = lower value",0.993
same,normalized growth,"locus YDL028C, strain MPS1, stronger effect = lower value",0.985
same,normalized growth,"locus YDL101C, strain DUN1, stronger effect = lower value",0.966
same,normalized growth,"locus YDL108W, strain KIN28, stronger effect = lower value",0.988
same,normalized growth,"locus YDL132W, strain cdc53, stronger effect = lower value",0.979
same,normalized growth,"locus YDL214C, strain PRR2, stronger effect = lower value",0.934
same,normalized growth,"locus YDR052C, strain DBF4, stronger effect = lower value",0.99
same,normalized growth,"locus YDR054C, strain cdc34, stronger effect = lower value",0.973
same,normalized growth,"locus YDR226W, strain ADK1, stronger effect = lower value",0.974
same,normalized growth,"locus YDR477W, strain SNF1, stronger effect = lower value",0.944
same,normalized growth,"locus YER123W, strain YCK3, stronger effect = lower value",0.862
same,normalized growth,"locus YER133W, strain GLC7, stronger effect = lower value",0.905
same,normalized growth,"locus YFL009W, strain cdc4, stronger effect = lower value",0.983
same,normalized growth,"locus YFL029C, strain CAK1, stronger effect = lower value",0.988
same,normalized growth,"locus YFR003C, strain YPI1, stronger effect = lower value",0.986
same,normalized growth,"locus YFR019W, strain FAB1, stronger effect = lower value",0.947
same,normalized growth,"locus YFR028C, strain CDC14, stronger effect = lower value",0.982
same,normalized growth,"locus YGR040W, strain KSS1, stronger effect = lower value",0.942
same,normalized growth,"locus YGR052W, strain FMP48, stronger effect = lower value",0.935
same,normalized growth,"locus YGR092W, strain DBF2, stronger effect = lower value",0.945
same,normalized growth,"locus YHR030C, strain SLT2, stronger effect = lower value",0.821 (active)
same,normalized growth,"locus YHR079C, strain IRE1, stronger effect = lower value",0.897
same,normalized growth,"locus YHR082C, strain KSP1, stronger effect = lower value",1
same,normalized growth,"locus YHR205W, strain SCH9, stronger effect = lower value",0.904
same,normalized growth,"locus YIL147C, strain SLN1, stronger effect = lower value",0.987
same,normalized growth,"locus YJL095W, strain BCK1, stronger effect = lower value",0.826
same,normalized growth,"locus YJL128C, strain PBS2, stronger effect = lower value",0.922
same,normalized growth,"locus YJL157C, strain FAR1, stronger effect = lower value",0.932
same,normalized growth,"locus YJR016C, strain ILV3, stronger effect = lower value",0.997
same,normalized growth,"locus YJR066W, strain TOR1 (second series), stronger effect = lower value",0.886
same,normalized growth,"locus YJR066W, strain TOR1, stronger effect = lower value",0.997
same,normalized growth,"locus YKL048C, strain ELM1, stronger effect = lower value",0.947
same,normalized growth,"locus YKL067W, strain YNK1, stronger effect = lower value",0.932
same,normalized growth,"locus YKL101W, strain HSL1, stronger effect = lower value",0.93
same,normalized growth,"locus YKL193C, strain SDS22, stronger effect = lower value",0.985
same,normalized growth,"locus YKL203C, strain TOR2, stronger effect = lower value",0.988
same,normalized growth,"locus YLR113W, strain HOG1, stronger effect = lower value",0.757 (active)
same,normalized growth,"locus YLR133W, strain CKI1, stronger effect = lower value",0.958
same,normalized growth,"locus YLR403W, strain SFP1, stronger effect = lower value",0.962
same,normalized growth,"locus YML070W, strain DAK1, stronger effect = lower value",0.901
same,normalized growth,"locus YMR001C, strain CDC5, stronger effect = lower value",0.993
same,normalized growth,"locus YMR205C, strain PFK2 (second series), stronger effect = lower value",0.948
same,normalized growth,"locus YMR277W, strain FCP1, stronger effect = lower value",0.985
same,normalized growth,"locus YNL006W, strain LST8, stronger effect = lower value",0.984
same,normalized growth,"locus YNL020C, strain ARK1, stronger effect = lower value",0.96
same,normalized growth,"locus YNL161W, strain CBK1, stronger effect = lower value",0.989
same,normalized growth,"locus YNL183C, strain NPR1, stronger effect = lower value",0.988
same,normalized growth,"locus YNL207W, strain RIO2, stronger effect = lower value",0.989
same,normalized growth,"locus YNL222W, strain SSU72, stronger effect = lower value",0.99
same,normalized growth,"locus YNL307C, strain MCK1 (second series), stronger effect = lower value",0.927
same,normalized growth,"locus YOL078W, strain AVO1, stronger effect = lower value",0.986
same,normalized growth,"locus YOL136C, strain PFK27, stronger effect = lower value",0.91
same,normalized growth,"locus YOR061W, strain CKA2, stronger effect = lower value",0.983
same,normalized growth,"locus YOR119C, strain RIO1, stronger effect = lower value",0.981
same,normalized growth,"locus YOR231W, strain MKK1, stronger effect = lower value",0.935
same,normalized growth,"locus YOR329C, strain SCD5, stronger effect = lower value",0.995
same,normalized growth,"locus YPL031C, strain PHO85, stronger effect = lower value",0.93
same,normalized growth,"locus YPL153C, strain RAD53, stronger effect = lower value",0.921
same,normalized growth,"locus YPL204W, strain HRR25, stronger effect = lower value",0.921
same,normalized growth,"locus YPL209C, strain IPL1, stronger effect = lower value",0.99
same,normalized growth,"locus YPL256C, strain CLN2, stronger effect = lower value",0.89
same,normalized growth,"locus YPR025C, strain CCL1, stronger effect = lower value",0.992
same,normalized growth,"locus YPR106W, strain ISR1, stronger effect = lower value",0.985
same,normalized growth,"locus YPR111W, strain DBF20, stronger effect = lower value",0.974
same,normalized growth,"strain NNK1, stronger effect = lower value",0.971
same,normalized growth,"strain TSCII, stronger effect = lower value",0.985
